Source: PubChem BioAssay (The Scripps Research Institute Molecular Screening Center)
M4 PAM: potentiates acetylcholine response at human M4 receptor. activation, % at 3 µM. CHO-K1 hM4/Gqi5, Fluo-8 calcium fluorescence, ACh EC20; 0% = ACh EC20, 100% = maximal ACh. 0.4% of 360,000 active. P08173;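 active means activation above its plate's cutoff, the mean activation of sample wells plus 3 SD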
Target sequence (P08173 whole entry, looked up): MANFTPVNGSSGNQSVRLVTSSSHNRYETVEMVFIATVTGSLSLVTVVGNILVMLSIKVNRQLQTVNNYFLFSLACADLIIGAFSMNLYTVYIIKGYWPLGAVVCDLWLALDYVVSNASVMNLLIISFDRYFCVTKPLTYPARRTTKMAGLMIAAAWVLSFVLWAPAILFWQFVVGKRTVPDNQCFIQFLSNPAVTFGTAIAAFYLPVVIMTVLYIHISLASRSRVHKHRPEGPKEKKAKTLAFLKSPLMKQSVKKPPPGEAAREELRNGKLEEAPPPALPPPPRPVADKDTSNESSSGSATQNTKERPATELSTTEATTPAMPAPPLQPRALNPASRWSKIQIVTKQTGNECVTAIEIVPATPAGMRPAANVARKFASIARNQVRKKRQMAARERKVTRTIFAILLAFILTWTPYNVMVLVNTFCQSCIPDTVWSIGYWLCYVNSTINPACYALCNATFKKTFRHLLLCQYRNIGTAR
CHO-K1 Ca ag: nonselective activator or artifact in parental CHO-K1 cells | Fluo-8 calcium fluorescence; scaled to maximal ATP response, vehicle zero | activation, % at 3 µM | 0.48% of 360,000 active; in the data active means activation above about 15%;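 further: untransfected CHO-K1 host cells lacking M1 receptor as counterscreen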
CHO-K1 Ca antag: nonselective inhibitor or artifact in parental CHO-K1 cells; ATP-induced calcium, Fluo-8 fluorescence; inhibition, % at 3 µM; 0.6% of 360,000 active;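 active means inhibition above a per-plate cutoff, the plate's mean sample inhibition plus 3 SD, cut at about 24% in these data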;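 further: 0% = DMSO plus EC80 ATP and 100% = DMSO alone without ATP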
CHRM4 antagonist: antagonists of human muscarinic M4 receptor (CHRM4). inhibition, % at 3 µM. CHO-hM4 cells, ACh EC80, Fluo-8 calcium fluorescence. 0.73% of 360,000 active;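 active means inhibition above its plate's cutoff, the mean inhibition of sample wells plus 3 SD, cut at about 27% in these data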;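 further: 0% = acetylcholine EC80 with DMSO and 100% = DMSO without agonist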
CHO-K1 Ca PAM: counter-screen for M1 PAMs: effect in parental CHO-K1 cells. ATP EC20, Fluo-8 calcium fluorescence; 0% at ATP EC20, 100% at ATP max. activation, % at 3 µM. 0.02% of 360,000 active;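 active means activation above the run cutoff, the mean activation of all test compounds plus 3 SD, cut at about 40% in these data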;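 further: peak over basal fluorescence ratio in a 140 s read after ATP addition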
M4 ag: CHRM4 agonism in calcium assay. CHO-K1 hM4/Gqi5, Fluo-8 calcium fluorescence; vehicle 0%, full acetylcholine response 100%. AID 624127. 0.14% of 360,000 active. activation, % at 3 µM;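 active means activation above the run mean over all test wells plus 3 SD, cut at about 32% in these data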;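 further: peak over basal fluorescence ratio per well then scaled between controls; 0% = DMSO wells and 100% = acetylcholine at EC100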
The depositor's hits bear a star. A selection: hits, their analogues and other compounds. The true share with any hit is near 2%.

What do the screens show for `COc1ccc2sc(-c3ccc(S(C)(=O)=O)cc3)c(C(=O)NCCc3c[nH]c4ccccc34)c2c1`?
M4 PAM: -11.4; CHO-K1 Ca ag: 4.5; CHO-K1 Ca antag: 14.2; CHRM4 antagonist: 34.3*; CHO-K1 Ca PAM: -3.9; M4 ag: 24.3

Results for CCCC(=O)c1c(NC(C)C)cc(C)oc1=O ?
M4 PAM: 38.6*; CHO-K1 Ca ag: -0.7; CHO-K1 Ca antag: 2.1; CHRM4 antagonist: 4.1; CHO-K1 Ca PAM: -1.2; M4 ag: -1.3

Results for COc1ccccc1C(=O)NNC(=S)NC(=O)c1cc(OC)c(OC)c(OC)c1 ?
M4 PAM: -4.9; CHO-K1 Ca ag: 0.4; CHO-K1 Ca antag: 8.0; CHRM4 antagonist: -0.2; CHO-K1 Ca PAM: -4.1; M4 ag: 3.8

What do the screens show for `Cc1ccc2sc(N3CCN(CCNC(=O)c4ccco4)CC3)nc2c1C`?
M4 PAM: 1.7; CHO-K1 Ca ag: 20.0*; CHO-K1 Ca antag: -5.3; CHRM4 antagonist: -3.3; CHO-K1 Ca PAM: 1.8; M4 ag: 9.0

Results for CCOC(=O)/C(=C/C=C1\Sc2cc(C)c(C)cc2N1CC)C(C)=O ?
M4 PAM: -4.2; CHO-K1 Ca ag: 22.4*; CHO-K1 Ca antag: 19.6; CHRM4 antagonist: 11.1; CHO-K1 Ca PAM: -19.6; M4 ag: 23.5

Results for Cc1nc(NC(=O)Nc2ccc(Cl)cc2)sc1C ?
M4 PAM: -0.1; CHO-K1 Ca ag: 1.5; CHO-K1 Ca antag: 8.8; CHRM4 antagonist: 28.2*; CHO-K1 Ca PAM: -7.7; M4 ag: 6.8

What do the screens show for `O=C(Cn1cc(COc2ccc(-n3cccc3)cc2)nn1)NS(=O)(=O)c1ccccc1C(F)(F)F`?
M4 PAM: 4.0; CHO-K1 Ca ag: 0.0; CHO-K1 Ca antag: -0.6; CHRM4 antagonist: 1.3; CHO-K1 Ca PAM: 8.6; M4 ag: 0.3

How did Cn1c(SCCN2CCCC2)nnc1C1CCN(S(=O)(=O)c2cccc(F)c2)CC1 do in these assays?
M4 PAM: -15.8; CHO-K1 Ca ag: 1.5; CHO-K1 Ca antag: -12.7; CHRM4 antagonist: 32.5*; CHO-K1 Ca PAM: 9.8; M4 ag: 0.6

What do the screens show for `C(=C\c1ccccc1)/CN1CCN(C(c2ccnc3ccccc23)c2nnnn2C2CCCCC2)CC1` (stereo not drawn)?
M4 PAM: -7.6; CHO-K1 Ca ag: -0.1; CHO-K1 Ca antag: -20.3; CHRM4 antagonist: -8.6; CHO-K1 Ca PAM: 14.9; M4 ag: 1.8

Results for O=C(NCCc1ccccn1)/C(=C/c1ccco1)NC(=O)c1ccccc1 ?
M4 PAM: -3.0; CHO-K1 Ca ag: -0.5; CHO-K1 Ca antag: -8.2; CHRM4 antagonist: 0.4; CHO-K1 Ca PAM: -4.9; M4 ag: 1.8

Results for CCCc1ncc(C(O)(c2ccccc2)c2ccccc2)n1C ?
M4 PAM: -17.9; CHO-K1 Ca ag: 0.7; CHO-K1 Ca antag: -4.0; CHRM4 antagonist: 62.5*; CHO-K1 Ca PAM: 18.4; M4 ag: 2.3

How did O=c1c(C(c2ccc(O)cc2)c2c(O)nc3n(c2=O)CCCS3)c(O)nc2n1CCCS2 do in these assays?
M4 PAM: -2.4; CHO-K1 Ca ag: -0.1; CHO-K1 Ca antag: 4.0; CHRM4 antagonist: -2.8; CHO-K1 Ca PAM: 12.3; M4 ag: -0.6

Results for COc1ccc(CN2CCNC(=O)C2CC(=O)NCCc2cnccn2)cc1C (stereo not drawn) ?
M4 PAM: 1.8; CHO-K1 Ca ag: 1.0; CHO-K1 Ca antag: -2.5; CHRM4 antagonist: 4.0; CHO-K1 Ca PAM: 0.9; M4 ag: 0.5

What do the screens show for `CCN(CC)CCCCCCCCOC(=O)c1cc(OC)c(OC)c(OC)c1`?
M4 PAM: -18.6; CHO-K1 Ca ag: 1.7; CHO-K1 Ca antag: -9.0; CHRM4 antagonist: 28.9*; CHO-K1 Ca PAM: 4.4; M4 ag: 7.0

What do the screens show for `CC(Oc1ccc(F)cc1)C(=O)Nc1ccc(S(=O)(=O)NC2=NCCCCC2)cc1` (stereo not drawn)?
M4 PAM: 1.8; CHO-K1 Ca ag: 5.0; CHO-K1 Ca antag: 1.9; CHRM4 antagonist: 1.2; CHO-K1 Ca PAM: -11.1; M4 ag: 16.7

How did O=C1C(C2=NC(C(=O)O)C3C(=O)N(c4ccccc4)C(=O)C23)=C(O)c2ccccc21 (stereo not drawn) do in these assays?
M4 PAM: 10.1; CHO-K1 Ca ag: 0.9; CHO-K1 Ca antag: -3.0; CHRM4 antagonist: 1.6; CHO-K1 Ca PAM: 22.6; M4 ag: 0.2

What do the screens show for `Cc1ccc(S(=O)(=O)N(C)C)cc1NC(=O)C1CCCCN1S(=O)(=O)c1ccccc1` (stereo not drawn)?
M4 PAM: 23.5*; CHO-K1 Ca ag: 0.2; CHO-K1 Ca antag: -13.6; CHRM4 antagonist: -3.3; CHO-K1 Ca PAM: -13.3; M4 ag: 0.9

Results for OC(CCN1CC2CCC(CC2)C1)(Cc1ccccc1)c1ccco1 (stereo not drawn) ?
M4 PAM: -16.5; CHO-K1 Ca ag: -0.3; CHO-K1 Ca antag: -6.1; CHRM4 antagonist: 34.3*; CHO-K1 Ca PAM: 2.7; M4 ag: 2.0

What do the screens show for `Cc1ccc(-n2c(CSc3nc(C)cc(C)n3)nnc2SCC(=O)Nc2nccs2)cc1`?
M4 PAM: 24.9; CHO-K1 Ca ag: 0.7; CHO-K1 Ca antag: -7.2; CHRM4 antagonist: 38.0*; CHO-K1 Ca PAM: 3.0; M4 ag: 2.8

How did CCCCNC(=O)Cc1coc2ccc3ccccc3c12 do in these assays?
M4 PAM: 5.8; CHO-K1 Ca ag: -0.2; CHO-K1 Ca antag: 27.3*; CHRM4 antagonist: 7.1; CHO-K1 Ca PAM: -3.8; M4 ag: -1.1

What do the screens show for `COCCCNc1nc(N)c([N+](=O)[O-])c(NCC2CCCO2)n1` (stereo not drawn)?
M4 PAM: 3.6; CHO-K1 Ca ag: 1.5; CHO-K1 Ca antag: -4.7; CHRM4 antagonist: -0.5; CHO-K1 Ca PAM: 21.8; M4 ag: 0.9

What do the screens show for `CCC(=O)N1CCN(c2ccnc3cc(Cl)ccc23)CC1`?
M4 PAM: -20.0; CHO-K1 Ca ag: 1.7; CHO-K1 Ca antag: -11.1; CHRM4 antagonist: 6.1; CHO-K1 Ca PAM: 14.6; M4 ag: 0.1

How did CCCn1c(=S)[nH]c2cc(C(=O)N3CCN(c4ccccc4)CC3)ccc2c1=O do in these assays?
M4 PAM: -7.3; CHO-K1 Ca ag: 1.1; CHO-K1 Ca antag: -11.2; CHRM4 antagonist: 19.2; CHO-K1 Ca PAM: 13.1; M4 ag: -0.1

What do the screens show for `CCNC(=S)N1C2CCC1CC(NC(=O)NC1CCCCC1)C2` (stereo not drawn)?
M4 PAM: 3.3; CHO-K1 Ca ag: 0.9; CHO-K1 Ca antag: -21.2; CHRM4 antagonist: -2.9; CHO-K1 Ca PAM: 13.7; M4 ag: -0.2

How did O=S(=O)(c1ccc(N2CCCC2)cc1)C(F)(F)F do in these assays?
M4 PAM: -12.5; CHO-K1 Ca ag: 9.8; CHO-K1 Ca antag: 27.3*; CHRM4 antagonist: -4.9; CHO-K1 Ca PAM: -12.7; M4 ag: 4.9

How did Clc1ccc(CCNc2ncnc3nc[nH]c23)cc1 do in these assays?
M4 PAM: -14.9; CHO-K1 Ca ag: 12.9; CHO-K1 Ca antag: 30.2*; CHRM4 antagonist: 15.6; CHO-K1 Ca PAM: -3.0; M4 ag: 21.5
